Among all 340,000 compounds or so, about 8,500 (2.5%) were called active. The sample holds actives, similar compounds and a random draw of the others, so the mix is not that of the screen.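 Rule for the calls: active = melting temperature shift of at least 10% of the positive control shift, at one fixed dose; inactive = the rest.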
These molecules were tested on Glutamate receptor ionotropic, NMDA 3A (GRIN3A) ligand-binding domain (assay: binders of NR3A ligand-binding domain, primary screen, biophysical, differential scanning fluorimetry, uHTS (AID 1259313)). Conditions: NR3A LBD differential scanning fluorimetry, at 25 µM, active compounds read high, 0% = protein alone, 100% = glycine-bound protein.

Tm shift relative to glycine control, active:
CCc1cc(C(N)=O)c(NC(=O)c2ccc(OC)cc2)s1 12.6%
Fc1cc(F)c2nc(Nc3nc4c(F)cccc4s3)sc2c1 17.3%
COC(=O)c1c(-c2ccsc2)oc2ccc(-c3cc(OC)c(OC)c(OC)c3)cc12 14.2%
COc1ccc(-c2ccc(Nc3ccc(S(=O)(=O)N4CCCC4)cc3)nn2)cc1OC 18.4%
COc1ccc2nc(/N=C(\N)NC(=O)Nc3ccccc3)nc(C)c2c1 29.4%
CCn1c(=S)sc2c(=O)n(CC(=O)Nc3cccc(Br)c3)c(C)nc21 19%
COc1cc(OC)cc(C(=O)Nc2ccc(-c3nc4ccccc4o3)c(O)c2)c1 35.4%
COC(=O)c1ccc(NC(=O)Nc2ccc(C)cc2)cc1 14.4%
CC12CCC(C(=O)N(c3cccc(Cl)c3)C1=O)C2(C)C (stereo not given) 18.6%

Tm shift relative to glycine control, inactive:
CC(=O)c1c(C)[nH]c(C(=O)OCC(=O)Nc2sc3c(c2C#N)CCCC3)c1C 4.13%
CC1=CC(=C(C#N)c2nc3ccccc3s2)C=C(C)N1c1ccc(F)cc1F -4.96%
C#CCOCCOCCOCCNc1nc(N2CCN(C(=O)Cn3cc(CCO)nn3)CC2)nc(N2CCN(C(=O)[C@H](CCCCN)n3cc(CCCC)nn3)CC2)n1 0.76%
Cc1cccc(C)c1NC(=O)CSc1nc2c([nH]1)c(=O)n(C)c(=O)n2C -0.47%
O=C(CNC(=O)[C@@H]1Cc2ccccc2CN1)NC1CCCCC1 -12.5%
COc1ccc(N2CCN(CCCNC(=O)C3CCN(S(=O)(=O)N4CCOCC4)CC3)CC2)cc1 1.84%
COc1ccc(C2NC(=O)N(C)C(C)=C2[N+](=O)[O-])cc1 (stereo not given) 0%
Fc1ccc2nc(Nc3nc4c(s3)CCCC4)sc2c1 -1.71%
Cc1ccc(-c2cc(C(=O)NN)n[nH]2)o1 -1.08%
COc1ccc(-c2nn(-c3ccccc3)cc2C(=O)Nc2nccs2)cc1OC -1.92%
CC1(C)C/C(=C(/C#N)C(N)=O)CCO1 1.51%
O=C(Cn1cc(C(=O)c2cccs2)c2ccccc21)NCc1cccs1 -6.3%
CC(=O)N1CCN(CC(=O)Nc2ccc(SC(F)F)cc2)CC1 -2.44%
CCn1c(SCC(=O)NC2CC2)nnc1-c1ccccc1OC -19.3%
Cc1cn(C)c(=O)n(C)c1=O -0.48%
O=C(CSc1ccc(-c2ccco2)nn1)Nc1cccc(F)c1 -2.4%
COCC(=O)Nc1ccc(Br)cc1 -2.19%
Cc1cc(C)c(NC(=O)CN2C(=O)NC(Cc3ccccc3)C2=O)c(C)c1 (stereo not given) 0.16%
Cc1ccc2cc(C#N)c(NCCNC(=S)NCCCN3CCOCC3)nc2c1 1.55%
CS(=O)(=O)Nc1cccc(-c2cn3ccccc3n2)c1 -0.95%
COCCn1c(=NC(=O)c2ccccc2[N+](=O)[O-])sc2cc(S(C)(=O)=O)ccc21 3.81%
O=S(=O)(NCc1ccc(Cl)cc1Cl)c1cccs1 1.65%
CSc1nc2ccc(NC(=O)c3c(F)cccc3F)cc2s1 3.67%
CNc1nc(=O)n(C2CCCO2)cc1C (stereo not given) -4.19%
COc1ccc(C(CNC(=O)c2ccc(S(=O)(=O)Nc3ccccc3C)cc2)N2CCOCC2)cc1 (stereo not given) 2.35%
Cc1ccc(Cc2cncc(O)c2)cc1S(=O)(=O)O 0.09%
COc1cc(NS(=O)(=O)c2ccc(NC(=S)NC(=O)c3ccccc3)cc2)nc(OC)n1 -2.53%
O=C(COc1ccccc1F)NNC(=O)c1cc(Br)ccc1Cl 0.51%
COc1ccc(Cl)cc1NC(=O)NC(C)C(C)(C)C (stereo not given) -7.8%
C/C(N)=C(/C#N)C(=O)COC(=O)c1cc(-c2ccc(C)cc2)nc2ccccc12 -1.48%
O=C(NCc1ccccc1)C(c1ccccc1)N(C(=O)c1csnn1)c1ccc(F)cc1 (stereo not given) -0.6%
O=C(NCCS(=O)(=O)N1CCN(c2ccccc2)CC1)c1ccco1 2.13%
Cc1sc2ncnc(N3CCC(C(=O)Nc4nc5ccc(Cl)cc5s4)CC3)c2c1C 7.43%
Cc1cccn2cc(-c3cccc(S(=O)(=O)N4CCCCC4)c3)nc12 5.23%
CN(C)S(=O)(=O)N1CCC(Oc2cccc(C(=O)NCCCC3CCCC3)c2)CC1 0.18%
Cc1onc(-c2ccccc2Cl)c1C(=O)OCC(=O)c1ccccc1 -1.07%

Source: PubChem BioAssay AID1259313 (Sanford-Burnham Center for Chemical Genomics, 2017)
